Data taken from the antibiotic and cytotoxicity screens of Wong et al. (2023).
Screen size: about 39,000 compounds; about 3,300 (8.5%) were called active. This is one part of a sample in which actives are shown more often than they occur.

These compounds were tested on HepG2 (assay: cytotoxicity call (relative viability < 0.9)). Conditions: 10 µM.
For C[C@@H]1CN([C@H](C)CO)C(=O)Cc2cc(NC(=O)C3CCCCC3)ccc2O[C@@H]1CN(C)Cc1ccc(Oc2ccccc2)cc1, the cytotoxicity call was “inactive”.
With CCNC(=O)C[C@H]1CC[C@H]2[C@@H](COC[C@@H](O)CN2C(=O)Nc2c(C)noc2C)O1 the cytotoxicity call was “inactive”.
OC[C@@H](O)[C@@H](O)CO was tested, and the cytotoxicity call was “inactive”.
In the case of COc1ccc(NC(=O)Nc2ccc3c(c2)C(=O)N([C@@H](C)CO)C[C@H](C)[C@H](CN(C)Cc2ccc(C(F)(F)F)cc2)O3)cc1, the cytotoxicity call is reported as “inactive”.
In the case of Cn1cc(S(=O)(=O)N2CCN(Cc3ccccc3)CC2)c(=O)n(C)c1=O, the cytotoxicity call is reported as “inactive”.
In the case of O=C1CN(S(=O)(=O)Cc2ccccc2)C[C@H]2[C@@H](c3ccc(C#Cc4cccc(F)c4)cc3)[C@H](CO)N12, the cytotoxicity call is reported as “active”.
For C[C@H]1CN([C@@H](C)CO)C(=O)Cc2cc(NC(=O)CCN3CCOCC3)ccc2O[C@@H]1CN(C)Cc1ccncc1, the cytotoxicity call was “inactive”.
In the case of Cc1ccc(CNc2ccc3c(c2)ncn3C2CCCCC2)cc1, the cytotoxicity call is reported as “inactive”.
In the case of COc1ccc(CN(C)C[C@H]2OCCCC[C@@H](C)Oc3ccc(NS(=O)(=O)c4c(C)noc4C)cc3C(=O)N([C@H](C)CO)C[C@@H]2C)cc1, the cytotoxicity call is reported as “inactive”.
With COCC#Cc1cnc2c(c1)C(=O)N([C@@H](C)CO)C[C@@H](C)[C@H](CN(C)C(=O)Nc1ccc(OC)cc1)O2 the cytotoxicity call was “inactive”.
With C[C@H](CO)N1C[C@H](C)[C@@H](CN(C)C(=O)Nc2ccc(F)cc2)OCCCC[C@H](C)Oc2ccc(NC(=O)Nc3ccc(C(F)(F)F)cc3)cc2C1=O the cytotoxicity call was “inactive”.
With COCC(=O)N1C[C@@H](C)[C@H](OC)CN(C)C(=O)c2ccc(NC(=O)c3ccc(OC)cc3)cc2OC[C@@H]1C the cytotoxicity call was “inactive”.
Cc1noc(C)c1S(=O)(=O)Nc1ccc2c(c1)CC(=O)N([C@H](C)CO)C[C@H](C)[C@H](CN(C)CC1CC1)O2 was tested, and the cytotoxicity call was “inactive”.
For CCOC(=O)COc1ccc2c(=O)cc(-c3ccccc3)oc2c1, the cytotoxicity call was “active”.
For C[C@@H]1CCCCO[C@@H](CN(C)C(=O)Nc2cccc3ccccc23)[C@H](C)CN([C@@H](C)CO)C(=O)c2cc(NS(=O)(=O)c3cn(C)cn3)ccc2O1, the cytotoxicity call was “inactive”.
In the case of C[C@H]1CN([C@@H](C)CO)C(=O)c2cc(NC(=O)Nc3cccc4ccccc34)ccc2O[C@H]1CN(C)Cc1ccc(C(=O)O)cc1, the cytotoxicity call is reported as “inactive”.
In the case of COc1ccc(S(=O)(=O)Nc2ccc3c(c2)C(=O)N([C@@H](C)CO)C[C@H](C)[C@H](CN(C)Cc2ccc(C(F)(F)F)cc2)OCCCC[C@H](C)O3)cc1, the cytotoxicity call is reported as “active”.
In the case of COc1cc2c(cc1OC)-c1c(oc3cc4c(cc3c1=O)CCO4)CO2, the cytotoxicity call is reported as “inactive”.
With C[C@H](CO)N1C[C@H](C)[C@H](CN(C)S(C)(=O)=O)Oc2cc(-c3ccc(F)cc3)ccc2S1(=O)=O the cytotoxicity call was “inactive”.
For C[C@@H]1CCCCO[C@@H](CN(C)C(=O)Nc2ccccc2)[C@@H](C)CN([C@H](C)CO)C(=O)c2cc(NC(=O)Nc3ccc(F)cc3)ccc2O1, the cytotoxicity call was “inactive”.
CC(C)NC(=O)Nc1ccc2c(c1)C(=O)N([C@H](C)CO)C[C@H](C)[C@H](CN(C)C(=O)Nc1cccc3ccccc13)OCCCC[C@H](C)O2 was tested, and the cytotoxicity call was “active”.
For O=C(C[C@H]1CC[C@@H]2[C@H](COC[C@@H](O)CN2Cc2cccc(C(F)(F)F)c2)O1)NCCc1ccncc1, the cytotoxicity call was “active”.
With COc1ccc(S(=O)(=O)N(C)C[C@@H]2Oc3c(NS(=O)(=O)c4ccccc4)cccc3C(=O)N([C@H](C)CO)C[C@H]2C)cc1 the cytotoxicity call was “inactive”.
For C[C@@H]1CN([C@H](C)CO)C(=O)Cc2cc(NC(=O)Nc3ccc(C(F)(F)F)cc3)ccc2O[C@H]1CN(C)Cc1ccc(-c2ccccc2)cc1, the cytotoxicity call was “active”.
In the case of Cc1cncc2cccc(S(=O)(=O)N3CC[C@H](N(C/C=C/c4ccc(Br)cc4)C/C=C/c4ccc(Br)cc4)C3)c12, the cytotoxicity call is reported as “inactive”.
With Cc1ccc(S(=O)(=O)NCC[C@@H]2CC[C@H](NS(=O)(=O)c3ccccc3Cl)[C@@H](CO)O2)cc1 the cytotoxicity call was “inactive”.
COc1cccc(C(=O)Nc2ccc3c(c2)C(=O)N(C)[C@H]2CC[C@H](CC(=O)NCC4CC4)O[C@@H]2CO3)c1 was tested, and the cytotoxicity call was “inactive”.
In the case of Cc1ccc(S(=O)(=O)N(C)C[C@H]2Oc3c(NS(=O)(=O)c4cn(C)cn4)cccc3C(=O)N([C@H](C)CO)C[C@@H]2C)cc1, the cytotoxicity call is reported as “inactive”.
COCC(=O)N(C)C[C@H]1Oc2cc(C#C[C@@H](C)O)ccc2S(=O)(=O)N([C@H](C)CO)C[C@@H]1C was tested, and the cytotoxicity call was “inactive”.
With COc1ccc(NC(=O)Nc2ccc3c(c2)CC(=O)N([C@@H](C)CO)C[C@H](C)[C@@H](CN(C)C(=O)Nc2cccc4ccccc24)O3)cc1 the cytotoxicity call was “inactive”.
In the case of C[C@@H]1CCCCO[C@@H](CN(C)CC2CC2)[C@H](C)CN([C@@H](C)CO)C(=O)c2cc(NC(=O)Nc3ccc(F)cc3)ccc2O1, the cytotoxicity call is reported as “inactive”.
With CO[C@@H]1CN(C)C(=O)c2ccc(NS(=O)(=O)CC(F)(F)F)cc2OC[C@@H](C)N(C(=O)c2ccc3c(c2)OCO3)C[C@@H]1C the cytotoxicity call was “inactive”.
With CCc1nc2ccc(C(=O)NCc3ccc(OC)cc3)cn2c1N(CC)Cc1cccc(Br)c1 the cytotoxicity call was “inactive”.
CO[C@H]1CN(C)C(=O)c2ccc(NS(=O)(=O)c3cn(C)cn3)cc2OC[C@H](C)N(CC2CC2)C[C@@H]1C was tested, and the cytotoxicity call was “inactive”.
In the case of C[C@@H]1CN([C@@H](C)CO)C(=O)c2cccc(NS(=O)(=O)c3ccccc3)c2O[C@@H]1CN(C)S(=O)(=O)c1cccs1, the cytotoxicity call is reported as “inactive”.
For CC(C)[C@@H](N)C(=O)O, the cytotoxicity call was “inactive”.
In the case of C[C@@H]1CN([C@@H](C)CO)C(=O)Cc2cc(NC(=O)Cc3cn(C)c4ccccc34)ccc2O[C@@H]1CN(C)S(C)(=O)=O, the cytotoxicity call is reported as “inactive”.
C[C@@H]1CN([C@H](C)CO)C(=O)c2cc(NC(=O)NC3CCCCC3)ccc2O[C@@H](C)CCCCO[C@@H]1CN(C)C(=O)c1ccccc1 was tested, and the cytotoxicity call was “inactive”.
In the case of O=c1[nH]snc1N1CCCCC1, the cytotoxicity call is reported as “inactive”.
In the case of COc1ccccc1CN1C(=O)c2ccccc2[C@](Cc2ccccc2I)(C(=O)NCC(C)C)[C@@H]1c1ccc(CO)cc1, the cytotoxicity call is reported as “inactive”.
For COc1ccc([Si](C)(C)[C@H]2[C@H](CCO)O[C@@]3(C(=O)N(Cc4ccccc4)c4ccc(N5C(=O)COc6ccccc65)cc43)[C@@H]2C)cc1, the cytotoxicity call was “active”.
With C[C@@H]1CN([C@@H](C)CO)C(=O)c2cc(C#CC3(O)CCCC3)cnc2O[C@H]1CN(C)C(=O)CN(C)C the cytotoxicity call was “inactive”.
COc1ccc(NC(=O)N(C)C[C@@H]2OCCCC[C@H](C)Oc3ccc(NS(=O)(=O)c4cccs4)cc3C(=O)N([C@@H](C)CO)C[C@@H]2C)cc1 was tested, and the cytotoxicity call was “inactive”.
In the case of COc1ccc(NC(=O)N(C)C[C@@H]2Oc3ccc(NC(=O)Nc4ccc(C(F)(F)F)cc4)cc3CC(=O)N([C@H](C)CO)C[C@@H]2C)cc1, the cytotoxicity call is reported as “inactive”.
For Cc1ccc(S(=O)(=O)Nc2ccc3c(c2)C(=O)N([C@@H](C)CO)C[C@H](C)[C@@H](CN(C)S(C)(=O)=O)OCCCC[C@H](C)O3)cc1, the cytotoxicity call was “inactive”.
With CC1C2CCC3C4CC=C5CC(N(C)C)CCC5(C)C4CCC32CN1C (stereo not drawn) the cytotoxicity call was “active”.
In the case of COc1ccc(CN(C)C[C@@H]2Oc3ccc(NC(=O)Nc4cccc5ccccc45)cc3CC(=O)N([C@@H](C)CO)C[C@@H]2C)cc1, the cytotoxicity call is reported as “active”.
C[C@@H]1CN([C@@H](C)CO)C(=O)Cc2cc(NS(=O)(=O)c3cn(C)cn3)ccc2O[C@H]1CN(C)Cc1ccc2c(c1)OCO2 was tested, and the cytotoxicity call was “inactive”.
For C[C@@H]1CCCCO[C@H](CN(C)S(=O)(=O)c2ccc(F)cc2)[C@@H](C)CN([C@@H](C)CO)C(=O)c2cc(NS(=O)(=O)c3ccc(Cl)cc3)ccc2O1, the cytotoxicity call was “inactive”.
With C[C@@H]1CCCCO[C@H](CN(C)Cc2ccc(Cl)c(Cl)c2)[C@H](C)CN([C@@H](C)CO)C(=O)c2cc(NC(=O)Nc3ccc(F)cc3)ccc2O1 the cytotoxicity call was “inactive”.
With CCCCCCCCCCCCCCCC[N+](C)(C)C the cytotoxicity call was “active”.
For Cc1ccc(S(=O)(=O)N(C)C[C@H]2OCCCC[C@H](C)Oc3ccc(NC(=O)Nc4cccc5ccccc45)cc3C(=O)N([C@H](C)CO)C[C@@H]2C)cc1, the cytotoxicity call was “inactive”.
In the case of COc1oc(C(=O)NC2CCCCC2)c(-c2ccc(Cl)cc2)c1S(=O)(=O)c1ccc(Br)cc1, the cytotoxicity call is reported as “inactive”.
CN(C)CCCNC(=O)[C@@H]1c2ccccc2C(=O)N(Cc2cc(C(F)(F)F)cc(C(F)(F)F)c2)[C@H]1c1ccc(CO)cc1 was tested, and the cytotoxicity call was “inactive”.
With C[C@@H]1CCCCO[C@H](CN(C)S(=O)(=O)c2ccc(Cl)cc2)[C@H](C)CN([C@H](C)CO)C(=O)c2cc(NC(=O)Cc3ccccc3)ccc2O1 the cytotoxicity call was “active”.
C[C@@H]1CN([C@@H](C)CO)C(=O)c2cc(NC(=O)Cc3ccccc3)ccc2O[C@@H](C)CCCCO[C@H]1CN(C)Cc1ccc(C(F)(F)F)cc1 was tested, and the cytotoxicity call was “inactive”.
CN(C)CC(=O)N1CC(=O)N2[C@@H](CO)[C@H](c3ccc(C#Cc4cccnc4)cc3)[C@@H]2C1 was tested, and the cytotoxicity call was “inactive”.
For C[C@H](CO)N1C[C@H](C)[C@H](CN(C)C(=O)C2CCOCC2)Oc2cc(-c3ccc(F)cc3)ccc2S1(=O)=O, the cytotoxicity call was “inactive”.
For C[C@@H]1CCCCO[C@@H](CN(C)S(=O)(=O)c2ccc(Cl)cc2)[C@@H](C)CN([C@@H](C)CO)C(=O)c2cc(NC(=O)Cc3ccccc3)ccc2O1, the cytotoxicity call was “inactive”.
C[C@@H]1CN([C@H](C)CO)C(=O)Cc2cc(NS(=O)(=O)c3cccs3)ccc2O[C@H]1CN(C)Cc1ccc(Oc2ccccc2)cc1 was tested, and the cytotoxicity call was “active”.
CCOC(=O)CCCCCC(=O)Nc1ccc2c(c1)C(=O)N([C@@H](C)CO)C[C@H](C)[C@H](CN(C)S(C)(=O)=O)O2 was tested, and the cytotoxicity call was “inactive”.
For C[C@@H]1CN([C@H](C)CO)C(=O)c2cc(NC(=O)CCC(F)(F)F)ccc2O[C@@H]1CN(C)Cc1ccc(Cl)c(Cl)c1, the cytotoxicity call was “inactive”.
In the case of COc1cccc(S(=O)(=O)Nc2ccc3c(c2)[C@H]2C[C@@H](CC(=O)NC4CCCCC4)O[C@@H](CO)[C@H]2O3)c1, the cytotoxicity call is reported as “inactive”.
In the case of C[C@H](CO)N1C[C@H](C)[C@H](CN(C)Cc2ccc(C(=O)O)cc2)Oc2ccc(NC(=O)Nc3cccc4ccccc34)cc2C1=O, the cytotoxicity call is reported as “inactive”.
For O=C(C[C@H]1C[C@@H]2c3cc(NC(=O)NC4CCCC4)ccc3O[C@@H]2[C@@H](CO)O1)NCCN1CCCCC1, the cytotoxicity call was “inactive”.
For Cc1ccc(S(=O)(=O)Nc2cccc3c2O[C@H](CN(C)C(=O)Nc2ccc(C(F)(F)F)cc2)[C@@H](C)CN([C@@H](C)CO)C3=O)cc1, the cytotoxicity call was “inactive”.
With C[C@@H]1CN([C@H](C)CO)C(=O)c2cc(NC(=O)Nc3ccc4c(c3)OCO4)ccc2O[C@@H](C)CCCCO[C@@H]1CN(C)Cc1ccc(Cl)c(Cl)c1 the cytotoxicity call was “active”.
C[C@@H]1CCCCO[C@H](CN(C)S(=O)(=O)c2ccc(Cl)cc2)[C@@H](C)CN([C@@H](C)CO)C(=O)c2cc(NC(=O)Cc3ccccc3)ccc2O1 was tested, and the cytotoxicity call was “inactive”.
In the case of C[C@H]1CN([C@@H](C)CO)C(=O)c2c(c3ccccc3n2C)-c2ccccc2CO[C@H]1CN(C)Cc1ccccc1, the cytotoxicity call is reported as “inactive”.
For Cc1ccc(S(=O)(=O)N2C[C@H](O)COC[C@H]3O[C@H](CC(=O)NCc4ccc5c(c4)OCO5)CC[C@@H]32)cc1, the cytotoxicity call was “inactive”.
For Cc1cc2nc3c(=O)[nH]c(=O)nc-3n(CC(O)C(O)C(O)CO)c2cc1C (stereo not drawn), the cytotoxicity call was “inactive”.
In the case of C[C@H](CO)N1C[C@H](C)[C@H](CN(C)S(=O)(=O)c2ccc(Cl)cc2)Oc2ccc(NC(=O)Nc3ccc(C(F)(F)F)cc3)cc2CC1=O, the cytotoxicity call is reported as “active”.
C[C@H](CO)N1C[C@H](C)[C@H](CN(C)Cc2ccc(C(F)(F)F)cc2)Oc2ccc(NC(=O)Cc3ccccc3)cc2CC1=O was tested, and the cytotoxicity call was “active”.
